Screen size: about 68,000 compounds; about 60 (0.09%) were called active. Calls come from the whole dose curve; as a rule, active = well fitted curve in the direction sought with a large enough effect; inconclusive = small, poorly fitted or top-dose-only effect; inactive = flat fitted curve, though single readings scatter. Not all results are given here. Where a SMILES comes first, the peptide text is derived from it. The star is where a group is joined. Bz = O=C(c1ccccc1)*
Assay: qHTS Assay for Epigenetic Modulators; note: % of control where 0% means no effect
Conditions: mouse C127i GFP locus derepression, cytometry, 30 h; series mostly up to 46.1 µM
Excerpt: NIH Molecular Libraries Screening Centers Network [MLSCN] NIH Chemical Genomics Center [NCGC] MLSCN Grant: 1 X01 MH079860-01 Assay Provider: Elisabeth D. Martinez, University of Texas SW Medical Center NCGC Assay Overview: The Locus Derepression assay detects the derepression of a GFP reporter that is stably integrated in a region of the genome of murine c127i mammary cells that is presumably silenced. GFP transcription in this construct is controlled by a CMV promoter, which normally is strong and constitutively active. However, this line was selected for lack of constitutive expression of the GFP protein. GFP production can be induced by incubating the cells with histone deacetylase or DNA methyltransferase inhibitors. Compounds that cause derepression of the locus to express GFP are identified by enumerating GFP positive cells using a laser-scanning microplate cytometer. For further details of this screen and follow-up characterization, see R.L. Johnson, W. Huang, A. Jadhav, C.P. Austin, J. Inglese, E.D. Martinez, A Quantitative High-Throughput Screen Identifies Potential Epigenetic Modulators of Gene Expression, Analytical Biochemistry (2008) 375(2):237-48.
NCGC Assay Protocol Summary: Two hundred and fifty cells in 5 uL per well were dispensed into black, clear-bottom 1536-well plates. Twenty-three nL compound was transferred to the assay plate and cells were incubated 30 hours at 37 C. Medium was removed, cells were washed two times with PBS, and GFP-positive cells were enumerated as fluorescent objects between the sizes of 20 to 120 um width and depth using an Acumen Explorer. Keywords: NIH Roadmap, MLSCN, MLI, MLSMR, qHTS, NCGC, qHTS, HDAC, DNMT, HAT, DNA methyltransferases, histone acetyl transferases, histone deacetylases

GFP derepression (activation), inactive:
Cn1c(=O)c2cn(-c3cccc4ccccc34)cc2n(C)c1=O
CC(C)NC(=O)N1CC[C@@]2(CCCN(C(=O)c3cccc(F)c3)C2)C1 -0.9% [at 9.22 µM]
CC(=O)c1ccc(Oc2cc(C)nc(-n3nc(C)cc3C)n2)cc1
Cc1ccc(-c2nn(-c3ccccc3)cc2CN(Cc2ccccc2)C(=O)CCC(=O)O)o1
COc1ccc(N2CCN(Cc3cc(=O)oc4ccc5ccccc5c34)CC2)cc1
O=C(NCCCNC(=O)NC1CCCCC1)NC1CCCCC1
FC(F)(F)c1cccc(Nc2ncnc3ccccc23)c1
O=C1C2(c3ccccc3)CN(CCCO)CC1(c1ccccc1)CN(CCCO)C2
COC(=O)c1sc(=S)n(-c2ccccc2)c1N
CCCN1C(=O)C(NC(C)=O)c2cc(OC)ccc21 (configuration not stated)
O=C(NCCc1ccco1)c1nn(Cc2ccccc2)c(=O)c2ccccc12
CC(C)(C)C(=O)CCN1C(=O)C2(OCCO2)c2ccccc21
CCC(C(=O)OCCN(CC)CC)c1ccccc1 (configuration not stated)
Cc1cc(C)c2nc3c(c([C@H](O)[C@@H]4CCCCN4)c2c1)CC/C3=C/c1ccc(Cl)cc1 0% [at 9.22 µM]
CC1=CC(C)(C)N(C(=O)CSc2nnc(-c3ccccc3)o2)c2ccc(C)cc21
O=C(O)c1ccc(NS(=O)(=O)c2cccc3nsnc23)cc1
COc1ccccc1C(=O)NCCn1cc(SCC(=O)NCc2ccco2)c2ccccc21
O=C(Cn1[nH]c(=O)c2ccccc2c1=O)Nc1cccc(-c2nnc3n2CCCCC3)c1
COc1ccc(NC(=O)c2c(C)oc3c2CCCC3)cc1
CS(=O)(=O)N1CCC[C@@]2(CCN(c3ccncc3)C2)C1 0% [at 9.22 µM]
O=C(O)c1ccc(NC(=O)c2cccs2)cc1
O=C(Nc1ccc(Cl)cc1)c1ccsn1
COc1ccc(C2C3=C(CC(C)(C)CC3=O)Oc3ncn4nc(-c5cccnc5)nc4c32)cc1OC (configuration not stated)
CN1CCN2c3ccccc3Cc3ccccc3[C@@H]2C1
O=C(CCCn1c(SCC(=O)c2ccc(F)cc2)nc2ccccc2c1=O)NCc1ccco1
COC(=O)[C@H](C)NC(=O)Nc1ccc(OC(F)(F)F)cc1
COC(=O)c1cnn2c(C(F)(F)F)cc(-c3ccco3)nc12
COc1ccc(-c2nnc(SC(=O)N3c4ccccc4Sc4ccccc43)o2)cc1
COc1ccccc1-c1nc(NCc2cccs2)c2ccccc2n1 0% [at 9.22 µM]
O=c1oc2c(CN3CCCCC3)c(O)ccc2c2c1CCCCC2
COc1ccc(C2N=C(N)N=C(N)N2c2ccccc2)cc1OC (configuration not stated)
O=C(O)COc1c(Cl)cc(Cl)c2cccnc12 5.8% [at 9.22 µM]
CCn1c(SCC(=O)Nc2ccc3c(c2)OCCO3)nc2c(c1=O)SC(C)C2 (configuration not stated)
Cn1c(=S)c2[nH]c(SCCCc3ccccc3)nc2n(C)c1=O -3.4% [at 9.22 µM]
COc1cccc(Cn2c(=O)c(-c3ccccc3)nc3cnc(OC)nc32)c1 10.8% [at 9.22 µM]
CCCC(C(=O)OCCN(CC)CC)(c1ccccc1)c1ccccc1
O=C(OCCN1CCOCC1)C1(c2ccccc2)CCCCC1
O=C(c1cc(C(F)(F)F)cc(C(F)(F)F)c1)N1CCC2(CCCN(Cc3ccncc3)C2)CC1 2.2% [at 9.22 µM]
O=C(O)CCC(=O)Nc1ccc(N2CCOCC2)cc1
COCCn1c(=O)c(-c2cc(F)cc(F)c2)nc2cnc(N3CCNCC3)nc21 -0.5% [at 9.22 µM]
CN(C)C(=O)c1ccc(-c2cncnc2Nc2ccccc2)cc1 5.7% [at 9.22 µM]
COc1ccc(NC(=O)CSc2nnc(-c3cccs3)n2Cc2ccco2)cc1OC
CCOC(=O)N1CCN(C(=O)c2n[nH]c(=O)c3ccccc23)CC1
CC(=O)Nc1ccc(S(=O)(=O)N2CCSCC2)cc1
CCOc1ccc(NS(=O)(=O)c2ccc(OCC(=O)NCCCOC)cc2)cc1
COc1ccc(C(=O)N/N=C2/C(=O)c3c(C)cc(C)cc3CC2(C)C)cc1 3.4% [at 9.22 µM]
N#Cc1cc2[nH]c(=O)c(=O)[nH]c2cc1[N+](=O)[O-]
N/C(=N\c1nc2ccccc2o1)NC(=O)C(Cc1ccccc1)N1C(=O)c2ccccc2C1=O (configuration not stated)
CCCNS(=O)(=O)c1ccc(CCC(=O)NCc2cccnc2)cc1
Cc1nc2ccc(S(=O)(=O)NCC(=O)NCCN3CCCCC3C)cc2s1 (configuration not stated)
N#Cc1cccc(-c2nc3cnc(N4CCNCC4)nc3n(C3CC3)c2=O)c1 -5% [at 9.22 µM]
COc1ccc(C2OC(=O)CC2C(=O)NC(C)C)cc1 (configuration not stated)
O=C(NCC12CC3CC(C1)CC(CNC(=O)N1CCCC1)(C3)C2)N1CCCC1
C[C@]1(O)CC[C@H]2[C@H]3CC=C4N5CCN=C5CC[C@@]4(C)[C@H]3CC[C@@]21C -3.4% [at 9.22 µM]
COCCn1c(=O)c(C)nc2cnc(N(C)C)nc21 2.3% [at 9.22 µM]
CN1CCCc2cc(C#N)c(=O)[nH]c21
CCCc1[nH]nc2c1C(c1ccc(OC(=O)c3ccco3)cc1)C(C#N)=C(N)O2 (configuration not stated)
CCCCOc1ccc(-c2nnc(-c3ccco3)o2)cc1
CC(C)NC(=O)N1CC[C@@]2(CCCN(C(=O)c3cccn3C)C2)C1 2.2% [at 9.22 µM]
O=S(=O)(NCc1ccc2c(c1)OCO2)c1cccc2nsnc12
COc1ccc(CNC(=O)c2c(C)cc(=O)oc2C)cc1OC
Cc1cccc(CC(=O)Nc2c3c(nn2-c2cccc(Cl)c2)CS(=O)C3)c1 (configuration not stated)
Cc1nn(C)c(C)c1S(=O)(=O)N1CCc2ccccc21
Cc1nc2cnc(N3CCNCC3)nc2n(CCc2ccccc2)c1=O 8.1% [at 9.22 µM]
Clc1ccc(C(c2ccc(Cl)cc2)n2cc[n+](C[C@@H](OCc3ccc(Cl)cc3Cl)c3ccc(Cl)cc3Cl)c2)cc1
C=CCSC1=C(C#N)C(c2cc(Br)c(O)c(OC)c2)CC(=O)N1 (configuration not stated)
CN(C)CCSS(=O)(=O)O 0.1% [at 9.22 µM]
CC(NC(=O)CSc1nc2c(cc1C#N)CN(C)CC2)c1ccccc1 (configuration not stated)
CCNC(=O)CN(c1ccc(C)cc1)S(=O)(=O)c1ccc(SC)cc1
CC(=O)c1sc2nc(SCC(=O)N3CCCCC3)[nH]c(=O)c2c1C
Cn1cccc1C1(C(F)(F)F)NCCNC1=O (configuration not stated)
CCOC(=O)N1CCN(C(=O)c2nn(-c3ccc(C)cc3)c(=O)c3c2c2ccccc2n3C)CC1
COc1ccccc1CNC(=O)CCCNS(=O)(=O)c1cccc2nsnc12
O=C(c1ccc(O)cc1)c1ccc(C(=O)O)c(C(=O)O)c1
CCOC(=O)CNC(=O)CSc1nnnn1-c1cc(C)ccc1C
COc1ccc(S(=O)(=O)Nc2c(C)n(C)n(-c3ccccc3)c2=O)cc1
COc1ccc(C(C(O)C(=O)c2c[nH]c3ccccc23)N2CCN(c3ccccc3)CC2)cc1 (configuration not stated)
Cn1c(=O)[nH]c(=O)c2c1nc(N(CCO)Cc1ccccc1)n2Cc1ccccc1Cl
Cn1c(=O)cc(SCC(=O)N2CCN(C(=O)c3ccco3)CC2)c2ccccc21
COc1ccc(OC)c(CNC(=O)C2CCCN(c3nc4ccccc4o3)C2)c1 (configuration not stated)
Cn1cc(-c2nc3cnc(N4CCNCC4)nc3n(CCC#N)c2=O)c2ccccc21 7.6% [at 9.22 µM]
CCOCCc1c(O)nc(SCC(=O)NCc2ccco2)[nH]c1=O
N#CC(C(N)=O)=C1CCC2(CC1)OCCCCO2
COC(=O)c1ccc(C2NC(=O)NC(C)=C2C(=O)N(C)C)cc1 (configuration not stated)
CCn1c2c(c3ccc(OC)cc31)CCCC2=O
COc1ccc(S(=O)(=O)NC(CC(=O)NCc2ccccc2OC)c2ccco2)cc1 (configuration not stated)
O=C(NC(Cc1ccccc1)C(=O)N1CCCC1C(=O)O)c1ccccc1 (stereo not drawn) (Bz-Phe-Pro-OH; configuration not given here)
Cc1nc2cnc(Oc3cccc(Cl)c3)nc2n(C2CC2)c1=O -2.7% [at 9.22 µM]
C[C@H]1O[C@@H](CC(=O)O)Cc2c1c(O)c1c(O)cc(-c3cc(=O)c4c(=O)c5c(c(=O)c=4c3=O)C[C@H](CC(=O)O)O[C@@H]5C)c(O)c1c2O 10.3% [at 9.22 µM]
CNc1cc(-c2c(C)noc2C)ncn1 0% [at 9.22 µM]
O=C(c1c(Cl)nc2sccn12)N1CCCc2ccccc21
Cc1ccc2[nH]c(=O)c(-c3nc4c(C)cccn4c3NCc3ccco3)cc2c1
COc1ccc(CNc2ncncc2-c2ccccc2C)c(OC)c1 0% [at 9.22 µM]
CCOC(=O)c1[nH]c2ccccc2c1N=C(C)N(CC)CC
Fc1ccc(Cn2nnnc2C(c2cccs2)N2CCCCCC2)cc1 (configuration not stated)
COc1ccc2[nH]c(=O)c(CN(CC3CCCO3)C(=O)Nc3ccccc3)cc2c1 (configuration not stated)
COc1ccc2[nH]cc(CCNc3ncnc4ccc(-c5ccccc5CN(C)C)cc34)c2c1 -5.2% [at 9.22 µM]

— PubChem BioAssay AID597 (National Center for Advancing Translational Sciences (NCATS), 2007)
